# Test results as given in PubChem BioAssay AID651908 (Vanderbilt Specialized Chemistry Center, 2012).
# Activity calls are given as the source filed them. How the calls were made is not given here.
# Target: Histone deacetylase 8 (Homo sapiens) (UniProt Q9BY41)
# Test: HDAC8 deacetylase inhibition, profiling panel, selectivity assay for E-cadherin restoration project, biochemical, human (AID 651908)
# Details: recombinant HDAC8, fluorogenic peptide substrate, deacetylation; series mostly up to 10 µM
# Sequence of Histone deacetylase 8 (Homo sapiens) (Q9BY41 whole entry, looked up): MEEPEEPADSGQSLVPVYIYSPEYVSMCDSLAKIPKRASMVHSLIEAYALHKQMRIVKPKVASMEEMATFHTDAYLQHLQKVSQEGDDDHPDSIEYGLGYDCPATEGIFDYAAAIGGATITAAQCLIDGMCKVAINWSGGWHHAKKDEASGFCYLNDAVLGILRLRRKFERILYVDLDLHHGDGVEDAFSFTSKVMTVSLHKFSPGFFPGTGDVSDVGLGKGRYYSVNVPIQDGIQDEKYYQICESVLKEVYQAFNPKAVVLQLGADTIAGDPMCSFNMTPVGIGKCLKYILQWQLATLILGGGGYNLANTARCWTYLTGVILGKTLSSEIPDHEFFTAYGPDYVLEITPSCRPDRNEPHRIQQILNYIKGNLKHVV
structure (smiles),measurement,value
O=C(NCCCNC(=O)c1ccc[nH]c1=O)c1cc(-c2ccccc2)on1,outcome,inactive
